# Assay results published in ChEMBL document CHEMBL4888484, “Replenishing the malaria drug discovery pipeline: Screening and hit evaluation of the MMV Hit Generation Library 1 (HGL1) against asexual blood stage Plasmodium falciparum ,using a nano luciferase reporter read-out” (2022).
# In all, about 4,800 compounds went through this assay and about 410 (8.5%) showed an effect of 50% or more. Only a selection was taken, and strong results are over-represented in it overall.
# Tested on: Plasmodium falciparum
# Assay: Confirmatory screen in NF54 pLDH assay, in single point, at 2uM, 72h
# Assay type: functional, Erythrocyte
# Details: timepoint 72 hour
row,SMILES,% Inhibition [%]
1,CCCC(=O)N(C(=O)CCC)c1ccc2[nH]c(=O)oc2c1,-1
2,O=C(N1CCN(C(c2ccccc2)c2ccccc2)CC1)C(O)(c1ccccc1)c1ccccc1,-14
3,C[C@@H]1N=C(c2ccccc2)c2cc(Cl)ccc2N(CC(=O)Nc2cccc(C(F)(F)F)c2)C1=O,11
4,CC(C)N1C(=O)NC(=O)C2(Cc3ccccc3N3CCN(Cc4ccccc4)CC32)C1=O (centres undefined),19
5,Cn1cc(Br)cc1C(=O)C(Cl)(Cl)Cl,-6
6,CC(C)(C)CC(C)(C)NCc1cccnc1,-1
7,O=C(c1ccccc1)c1cc(Cl)ccc1NC(=O)[C@H]1CC(=O)N(c2ccc(F)cc2)C1,96
8,O=c1[nH]c2cc(NS(=O)(=O)c3ccc(C4CCCCC4)cc3)ccc2o1,-14
9,C[C@@H](Cc1ccc(O)cc1)NCc1cc[nH]n1,12
10,O=C(Cc1cnc2ccccn12)N1C[C@H]2CC[C@@H](C1)N(Cc1ccccn1)C2,20
11,CN1CCC(N(C)C2CCCCC2N(C)C(=O)Cc2ccc(O)cc2)CC1 (centres undefined),4
12,O=C(NC[C@H]1C[C@@H]2CC[N@]1C[C@@H]2CN1CCC(Cc2ccccc2)CC1)Nc1ccccc1,27
13,Cc1ccc(CN2CC(=O)N(C)CC23CCCCC3)nc1,-19
14,O=S(=O)(NC12CCCC1CNC2)c1onc(C2CC2)c1Cl (centres undefined),97
15,CCOc1ccccc1NC(=O)c1cn(Cc2ccc(N)cc2)cn1,6
16,COc1ccc(-c2csc(-n3cc(C4=CCN(CCO)CC4)cn3)n2)cc1,40
17,Cc1cc(=O)c(OCC(=O)N2CCN([C@@H](c3ccccc3)c3ccc(Cl)cc3)CC2)c[nH]1,74
18,CC(=O)N(C1CCN(Cc2ccccc2)CC1)C1(C(=O)Nc2ccc3[nH]ccc3c2)CCN(C)CC1,101
19,O=C1NC(=O)C2(Cc3cc(C(F)(F)F)ccc3N3CCCCC32)C(=O)N1c1ccccc1 (centres undefined),-21
20,O=C1NC(=O)C2(Cc3cccc(F)c3N3CCC(c4ccccc4)CC32)C(=O)N1c1ccccc1 (centres undefined),-18
21,c1ccc2c(CCNC3(c4nnnn4C4CCCCC4)CCCCC3)c[nH]c2c1,16
22,CN1CCc2nc3ccc(F)cc3c(C(N)=O)c2C1,-10

row,SMILES,% Inhibition [%]
1,C=CCCC(CN1C[C@H]2CC=CC[C@H]2C1)Oc1ncc(F)cn1 (some centres undefined),64
2,CCN(CC)C(=O)Oc1cc2nnnn2nc1-c1ccccc1,6
3,O[C@@]1(Cc2ccccc2)CN2CCC1CC2,3
4,Cc1ccc(C2CC(c3cccnc3)Nc3ncnn32)cc1 (centres undefined),7
5,CCC(CC)c1cc([C@H]2CN3CC[C@H]2C[C@@H]3CO)nc(-c2ccncc2)n1,24
6,CN1CC2CN(Cc3ccccc3)CC(C1)C2=O,-5
7,CN1CCC2(CC1)CNc1ccccc12,0
8,CC1CNCC(C)N1Cc1csc(C2CC2)n1 (centres undefined),-9
9,CCC(CC)c1cc([C@H]2CN3CC[C@H]2C[C@@H]3CNS(=O)(=O)Cc2ccccc2)nc(-c2ccncc2)n1,60
10,CCCS(=O)(=O)NC[C@H]1C[C@@H]2CCN1C[C@@H]2c1cc(C(CC)CC)nc(-c2ccncc2)n1,25
11,O=C(Cc1noc2ccccc12)N1CC2CCCC(C1)N2,11
12,CCN1C[C@]2(COC)CC[C@H](OC)[C@@]34C5C[C@@H]6[C@@H](OC)C[C@@](O)(C5[C@H]6OC(=O)c5ccccc5)[C@@H](CC23)C14 (some centres undefined),13
13,CCC(CC)c1cc([C@H]2CN3CC[C@H]2C[C@@H]3CNC(=O)Cc2cccs2)nc(-c2ccncc2)n1,7
14,CN1CC2(CN(Cc3cnc4ccc(Cl)cn34)C2)OC1=O,6
15,COc1cnc(C(F)(F)F)nc1N1CCNCC1,9
16,O=C(NCc1ccc(Br)cn1)[C@H]1NCC12CCCC2,4
17,COc1cc(OCC(=O)N2CCN([C@@H](C)Cc3ccccc3)CC2)cc(OC)c1OC,3
18,Clc1ccc(C2CC(c3cccnc3)Nc3ncnn32)cc1 (centres undefined),-11
19,CN(C)[C@@H](Cn1c(=O)[nH]c2ccccc2c1=O)c1ccco1,-13
20,CN1CC[C@]2(CCN(c3ccnc4ccsc34)C2)C1,97
21,COC(=O)COc1ccc(C#N)c(Cl)c1,1
22,Cc1cc(C(=O)NC2CC(C)n3ccnc32)nn1C(C)C (centres undefined),70

row,SMILES,% Inhibition [%]
1,CC(C)(C)NC(=O)C1CC2CCCCC2CN1 (centres undefined),2
2,c1cc(N2CC[C@@]3(CCCNC3)C2)c2sccc2n1,98
3,CCc1nsc(N2CCC3CCC(C2)N3C)n1 (centres undefined),-12
4,COC(=O)c1cc(OC)cc2[nH]c(=O)oc12,-17
5,CCn1cnc2c(N3C4CCC3C(C(=O)OC(C)(C)C)C4)ncnc21 (centres undefined),-8
6,COCCn1ccc(C(=O)N[C@H]2CCc3nc(C(C)C)nn3C2)n1,1
7,COC(=O)CNc1cc(C)c([C@@](O)(C(=O)OC)C(F)(F)F)cc1OC,6
8,COc1ccc(CCN2C(=O)NC(=O)[C@@]3(Cc4c(ccc5ccccc45)N(C)C3)C2=O)cc1OC,6
9,O=C1CCN(C(=O)c2ccc(Cl)c(Cl)c2)CC1,12
10,Cc1ccccc1[C@H](C)NC1=NCCO1,6
11,C=CCN(C)C[C@H]1CN2CC[C@H]1C[C@@H]2CNC(=O)Nc1ccc(OC(F)(F)F)cc1,17
12,CN(C)c1ccccc1NS(=O)(=O)c1c(Br)cc2[nH]c(=O)oc2c1Cl,2
13,CNCCc1cc(OC)c(OC)c2c1ccc1cc(OC)c(OC)cc12,7
14,COc1ccc(N2C[C@H]2c2ccncc2)cc1,12
15,C=CC1CN2CCC1CC2C12Nc3ccccc3C1(O)CCO2 (centres undefined),-15
16,CN(C)C(=O)Oc1cccc2ccc(CN3CCC(N4CCN(c5ccc(C(F)(F)F)cn5)CC4)CC3)nc12,5
17,Cc1c(C(=O)N2CCC3(CC2)OCCO3)oc2ccc3c(c12)[C@@H](O)CC1(CCCCC1)O3,10
18,CC(CCc1ccccc1)N1C(=O)NC(=O)C2(Cc3c(ccc4ccccc34)N(C)C2)C1=O (centres undefined),6
19,O=C1CCN(C(=O)c2ccc(F)c(Cl)c2)CC1,13
20,Cc1ccc(Cl)c(NC(=O)N2CCC[C@H](c3n[nH]c(=O)o3)C2)c1,2
